This is a sample that favours compounds with a hit; in the whole collection about 4.1% have one here.
DAX1 inh-1 – DAX1 (NR0B1) inhibitors, primary screen, cell-based, HEK293, Gal4-DAX1, luciferase luminescence. Nuclear receptor subfamily 0 group B member 1 (Homo sapiens), P51843. HEK293 Gal4-DAX1 luciferase reporter. inhibition, % at 6.75 µM. 340,000 tested, 0.99% active;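 active means inhibition above the mean over all tested compounds plus 3 SD, cut at about 4.2% in these data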;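 further: 0% = DAX1-transfected cells with DMSO and 100% = empty-vector control cells with DMSO; inhibition shows as a rise in luminescence from relieved DAX1 repression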
Target sequence (P51843 207-470 limits assumed): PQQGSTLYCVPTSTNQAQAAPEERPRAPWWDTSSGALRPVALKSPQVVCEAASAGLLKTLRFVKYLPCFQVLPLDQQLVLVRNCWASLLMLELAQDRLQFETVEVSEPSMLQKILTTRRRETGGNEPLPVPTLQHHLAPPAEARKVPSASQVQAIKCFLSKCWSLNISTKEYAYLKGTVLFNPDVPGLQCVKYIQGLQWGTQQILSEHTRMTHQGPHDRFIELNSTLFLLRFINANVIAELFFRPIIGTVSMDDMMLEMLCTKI
hgDAF12 agonist – H. glycines DAF-12 receptor agonists, primary screen, cell-based, luminescence, HEK293, GAL4 fusion, UAS-luciferase. Nuclear hormone receptor DAF-12 (Heterodera glycines), GAL4 fusion. activation, % at 6.8 µM. HEK293 GAL4-hgDAF12 UAS-luciferase reporter, agonist luminescence; normalized to butyrate control. 370,000 tested, 1.8% active;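 active means activation above a cutoff set at the mean of all screened compounds plus 3 SD, cut at about 10% in these data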;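 further: 0% = DMSO wells and 100% = sodium butyrate wells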
DAX1 inh-2 – DAX1 (NR0B1) inhibitors on StAR promoter, primary screen, cell-based, luminescence, SF-1 (NR5A1), full-length DAX-1 | HEK293T StAR-luciferase reporter, SF-1/DAX-1 repression relief | inhibition, % at 6.8 µM | 370,000 tested, 1.1% active | AID 652010, 2013;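 active means inhibition above the mean over all tested compounds plus 3 SD, cut at about 3.6% in these data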;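 further: 0% = DAX-1 cells with DMSO and 100% = cells lacking DAX-1 with DMSO; higher inhibition means more luminescence from relief of DAX-1 repression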
ssDAF-12 act – S. stercoralis DAF-12 nuclear receptor activators, primary screen, cell-based, luminescence, HEK293, GRIP1 co-expression, lit1-tk-luc | Nuclear hormone receptor DAF-12 (Strongyloides stercoralis) | HEK293 ssDAF-12/GRIP1 lit1-tk-luc reporter; % of 3 µM dafachronic acid response | activation, % at 6.8 µM | 370,000 tested, 1% active | AID 652126, 2013;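 active means activation above the mean over all tested compounds plus 3 SD, cut at about 0.9% in these data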;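 further: 0% = DMSO-only wells and 100% = 3 µM delta7-dafachronic acid wells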
hcDAF12 agonist – H. contortus DAF-12 nuclear receptor activators, primary screen, cell-based, luminescence, HEK293, lit1-tk-luc reporter; activation, % at 6.8 µM; 370,000 tested, 1.4% active; HEK293 hcDAF-12 lit1-tk-luc reporter; 0% DMSO, 100% Δ7-dafachronic acid;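 active means activation above the mean of all tested compounds plus 3 SD, cut at about 5.5% in these data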;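 further: 100% = response to 3 µM Δ7-dafachronic acid high control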
An asterisk follows results filed as active; · = not tested or not shown; ! = not confirmed by another sample.

SMILES | DAX1 inh-1 | hgDAF12 agonist | DAX1 inh-2 | ssDAF-12 act | hcDAF12 agonist
CC(COc1ccc([N+](=O)[O-])cc1Cl)CN1CCC(C(O)(c2ccccc2)c2ccccc2)CC1 (stereo not given) | · | 1.3 | 0.1 | -1.3 | -2.4
COc1ccc(C(=O)N=c2sccn2C)cc1 | 1.6 | 4.6 | 2.0 | -0.1 | 1.8
O=C(NCCOc1ccccc1Cl)c1ncn[nH]1 | 1.3 | 1.0 | -0.2 | -1.6 | -0.9
COc1ccc(CC(=O)Nc2sccc2C#N)cc1S(=O)(=O)N1CCOCC1 | -0.3 | 7.2 | -0.2 | -0.3 | 6.0*
Cc1ccc(C(=O)Cn2nnc3ccccc32)cc1 | 0.4 | 11.3* | 2.0 | -0.3 | 3.5
Cc1[nH]nc2c1C(c1ccc(Br)cc1)N(c1ccccc1)C2=O (stereo not given) | · | -3.6 | 0.5 | -1.2 | -0.3
CN1C(=O)[C@@]2(C3=C(CCCC3=O)OC3=C2C(=O)OC2(CCCCC2)C3)c2ccccc21 | · | -0.8 | 0.8 | -0.9 | -0.6
Cc1[nH]c2ccccc2c1C1(O)C(=O)N(C(C)C)c2ccccc21 (stereo not given) | 1.4 | 2.1 | 0.0 | -0.4 | 5.8*
COc1ccc(NC(=O)c2cc(C)nn2-c2ccccc2)cc1 | 0.1 | 8.5 | -0.1 | -0.8 | -0.7
O=C(Nc1ccc(N2CCCC2=O)cc1)c1cccc(F)c1 | 1.4 | 10.8* | 1.1 | -1.0 | 0.3
CCN(CC1CCCO1)C(=O)c1cc(COc2cc(C)c(Cl)c(C)c2)on1 (stereo not given) | 0.5 | 7.3 | 0.3 | 1.5* | 4.6
COC(=O)c1ccccc1NC(=O)c1onc(C)c1Cl | 1.0 | 2.8 | 0.2 | -0.6 | 0.3
C#CCNC(=O)C[C@H]1C[C@@]2(C(=O)OC)C(=C[C@H](C3CCCC3)O[C@@H]2C)N(Cc2ccco2)C1=O | · | -2.8 | -0.1 | -1.0 | 0.4
Cc1cc(C(=O)NCCC2=CCCCC2)ccc1[N+](=O)[O-] | · | 10.9* | 2.8 | -0.5 | 2.7
COc1ccc(CCNC(=O)COC(=O)Cc2ccccc2[N+](=O)[O-])cc1 | 0.7 | -5.6 | -3.0 | -0.5 | 3.3
COC(=O)c1ccc(/C=C/c2nc3ccccc3c(=O)[nH]2)cc1 | -0.2 | 3.0 | -0.2 | -0.5 | 0.2
Cc1cc2c(c(C)c1CCO)C(=O)[C@H](C)C2 | 4.7* | 2.5 | 1.1 | -0.6 | -1.1
CCCCSc1nsc(NC(C)=O)n1 | 1.9 | 8.8 | 2.5 | -0.6 | 3.7
O=C(Nc1ccc(Cl)cc1)Nc1ccccc1C(=O)N1CCCC1 | · | 4.0 | -0.6 | -1.0 | 0.0
O=C1N=C(N2CCOCC2)S/C1=C1\C(=O)N(Cc2ccccc2)c2ccccc21 | 4.4* | 3.6 | -0.1 | -1.2 | 0.5
NC(=O)CCn1cnc2ccccc21 | 4.3* | 1.3 | 0.1 | -1.6 | -1.1
Cc1ccc2nc(N)nnc2c1 | 1.6 | 2.1 | 0.1 | -1.1 | -0.4
COc1ccc(NC(=O)O/N=C/c2ccccc2)cc1 | 2.8 | 11.4* | 0.9 | -1.3 | 1.6
CCCCCCCCNC(=O)C1CSCCS(=O)(=O)N1Cc1ccc(F)cc1 (stereo not given) | · | -1.2 | -0.2 | -1.2 | 0.6
C=CCn1c(SCC(=O)c2ccc(F)cc2)nnc1-c1ccc2c(c1)OCO2 | 0.3 | -3.4 | -0.7 | 1.3* | -1.7
SMILES | DAX1 inh-1 | hgDAF12 agonist | DAX1 inh-2 | ssDAF-12 act | hcDAF12 agonist
CNc1nc(Cl)nc2c1ncn2-c1ccccc1 | 4.6* | 3.9 | -0.7 | -1.1 | 0.4
Cc1ccc(-n2nc(CC#N)c(C#N)c2N)cc1 | 0.8 | 2.3 | 0.5 | 0.2 | 1.5
COCCCN1C(=O)[C@H](CC(=O)N2CCN(C(=O)c3ccco3)CC2)[C@]2(C(=O)OC)CCCCC=C12 | · | 0.5 | 0.6 | 0.1 | -0.4
COc1ccccc1C1=NOC(Cn2c(=O)c3c(ncn3C)n(C)c2=O)C1 (stereo not given) | 0.0 | 1.3 | 0.4 | 0.9* | 5.2
O=C(NCc1ccco1)C1CCCN(S(=O)(=O)c2ccc([N+](=O)[O-])cc2)C1 (stereo not given) | · | 0.6 | -0.3 | 0.0 | -1.4
Cc1nn(-c2ccccc2)c2sc(C(=O)NC3CCCCCC3)cc12 | · | 2.3 | 0.1 | -1.1 | -3.2
CCOc1ccc(NC(=O)C(CC(=O)O)Cc2ccccc2)cc1 (stereo not given) | 0.0 | 0.9 | -0.3 | -1.0 | -1.4
C#CCNC(=O)C[C@H]1C(=O)N(CC=C)C2=CCCC[C@@]21C(=O)OCC | · | -0.5 | -1.3 | -1.4 | -2.1
Cc1ccnc(NC(=O)CCCOc2cc(=O)n(C)c3ccccc23)c1 | 7.0* | 2.5 | -0.5 | -0.2 | -0.7
CCCCNC(=O)C[C@H]1C[C@@]2(C(=O)OC)C(=C[C@H](C(C)C)O[C@@H]2C2CC2)N(CCC2=CCCCC2)C1=O | · | 1.9 | 0.6 | -1.1 | 0.1
COC(=O)[C@]12C[C@H](CC(=O)NCC34CC5CC(CC(C5)C3)C4)C(=O)N(Cc3ccccc3)C1=C[C@H](C(C)(C)C)O[C@@H]2C | · | -2.0 | -0.9 | -1.4 | -0.5
CC(C)c1ccc(/C=C2\SC(=O)N(CC(=O)NC3CCS(=O)(=O)C3)C2=O)cc1 (stereo not given) | 0.0 | 10.9* | 2.9 | -1.2 | 2.0
Fc1ccc(F)c(Cn2ccc3ccc(-c4ccc5ccn(Cc6cc(F)ccc6F)c5c4)cc32)c1 | · | -1.2 | -0.7 | -0.5 | -0.2
CCOC(=O)c1c(-c2ccccc2)nc2cc(C)ccn12 | 4.6* | 6.9 | 1.3 | -1.8 | -1.2
CCc1ccc(S(=O)(=O)Nc2c(C)nc3nc[nH]n3c2=O)cc1 | 8.0* | -1.5 | 0.1 | -0.6 | -0.8
Cc1cccn2cc(-c3ccccc3)nc12 | 2.9 | 13.1* | 3.4 | 1.1* | 4.9
CCC[C@H]1[C@@H](NC(=O)/C=C/c2ccccc2)CC[C@@]23CCCN2C(=O)CCC[C@@H]13 | · | -0.2 | · | -1.7 | -2.9
COC(=O)c1ccc(C)c(NC(=O)CN(c2cc(OC)ccc2OC)S(C)(=O)=O)c1 | 0.7 | 4.5 | 4.2* | -1.1 | -1.0
Cc1ccccc1OCC(=O)Nc1ccc2c(c1)OCCO2 | 8.2* | 12.8* | 2.8 | -0.7 | 0.9
C#CCNC(=O)C[C@H]1C[C@@]2(C(=O)OC)C(=C[C@H](C(C)C)O[C@@H]2C2CC2)N(Cc2cccc3ccccc23)C1=O | · | -0.5 | -0.9 | -0.9 | -1.2
CCc1csc(N2[C@H](CN(CCOC)S(=O)(=O)c3ccccc3[N+](=O)[O-])[C@H](c3ccccc3)[C@@H]2CO)n1 | · | 1.4 | -1.4 | -0.9 | -1.9
COC(=O)[C@]12C[C@H](CC(=O)NCCCCc3ccccc3)C(=O)N(Cc3cccc4ccccc34)C1=C[C@H](C(C)C)O[C@@H]2C1CC1 | · | -2.5 | -1.2 | 1.3* | -0.6
CC(C)(C)n1ncc2c(=O)n(CC(=O)NCc3ccccc3Cl)cnc21 | -0.3 | 9.5 | 2.3 | 0.0 | 6.1*
COc1ccc(C2NC(=O)CS2)cc1OC (stereo not given) | 0.8 | -1.7 | 0.1 | -0.9 | -1.4
CN(C)c1c(F)cc(C(=O)NCc2ccccc2)cc1F | 4.3* | 0.3 | 0.2 | -1.5 | -1.0

Compound activity as filed in PubChem.
